Screen size: about 370,000 compounds; about 2,400 (0.65%) were called active. For the sample, actives were picked, then their nearest neighbours and some compounds at random. Values without a mark were called inactive.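 The calls were made as follows: active = inhibition above the screen-wide mean plus 3 SD (cut at about 13% in these data); inactive = the rest.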

This experiment relates to HIV-1 integrase (with human LEDGF/p75). In words: blockers of LEDGF/p75-dependent integrase strand transfer – biochemical, TR-FRET, high throughput, primary screen (AID 743269).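 Also: signal is the Cy5 over europium emission ratio at 671 and 618 nm; 0% = plate median of compound wells.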 To be noted: TR-FRET IN-LEDGF/p75 DNA integration, Eu/Cy5; at 3.7 µM; stronger effect = higher value. In general terms: Time-resolved FRET reads energy transfer from a long-lived donor to a nearby acceptor.
For orientation: inhibition means the drop in the measured response relative to a control, in per cent. For `CC(=O)c1ccccc1NC(=O)COC(=O)C1COc2ccccc2O1` (stereo not drawn), the inhibition is -3.4%. Regarding `COc1ccc(C(=O)CSc2nnc(-c3cnccn3)n2-c2ccc(C)cc2)cc1`, the inhibition is 0.86%. In the case of `COc1cc(-c2nnc(NC(=O)CS(=O)(=O)c3ccc(Cl)cc3)o2)cc(OC)c1OC`, the inhibition is 15.4% (active). With `Cc1ccc(C(=O)OC(C)CN2CCOCC2)cc1` (stereo not drawn), the inhibition was 57.5% (active).

Consider `C=CCn1c2ccccc2c2nnc(SCc3[nH]c(=O)[nH]c3C(=O)CCCCC(=O)OCC)nc21`, for which the inhibition is 43.2% (active).

Turning to `CCn1c(=O)n2n(c1=O)[C@@]1(C=C3CCCC[C@H]32)N=C(NC(=O)c2ccccc2)N(Cc2ccccc2)[C@H]1Cc1ccccc1`, the inhibition was 2.19%.

As to `COc1ccc(-c2cc(-c3nnc(SCC(=O)Nc4cccc5ccccc45)n3N)[nH]n2)cc1`, the inhibition is -3.91%. Take `Cc1cccc(NC(=O)C[C@H]2CC[C@H]3[C@@H](COc4ccc(NC(=O)Nc5ccccc5)cc4C(=O)N3C)O2)c1`: the inhibition is 1.61%. The result for `COC(=O)C[C@H]1CC[C@H]2[C@H](COc3ccc(NC(=O)C4CC4)cc3C(=O)N2C)O1` reads 2.4%.

As to `CCOC(=O)N1CCN(C(=O)C[C@@H]2C(=O)N(CCc3ccc(Cl)cc3)C3=CCCC[C@]32C(=O)OCC)CC1`, the inhibition is -0.28%. The result for `COc1c(O)cc2oc(-c3ccc(O)c(O)c3)cc(=O)c2c1O` reads 34.7% (active); that for `Cc1cc2nc3c(=O)[nH]c(=O)nc-3n(C[C@H](O)[C@H](O)[C@H](O)CO)c2cc1C`, -0.23%; that for `COC(=O)c1ccccc1-n1cc(COC(=O)NCCc2ccccc2)nn1`, -3.43%. In the case of `N#Cc1ccc(OC[C@@H](O)CN2CCC(C(O)(c3ccccc3)c3ccccc3)CC2)c(F)c1`, the inhibition was 1.07%. As for `O=S1(=O)c2ccc(N3CCN(Cc4ccccc4F)CC3)cc2Oc2ccccc2CN1Cc1cn(Cc2ccc(Cl)cc2)nn1`, the inhibition was 3.58%. Consider `Cc1c(Cl)c([N+](=O)[O-])nn1Cc1ccc(C(=O)N/N=C\c2cc(Cl)ccc2O)o1`, for which the inhibition was -2.68%. In the case of `CCc1ccc(CN(C)C(C)C(=O)Nc2ccc(S(=O)(=O)N3CCCC3)cc2)cc1` (stereo not drawn), the inhibition is -3.86%. In the case of `O=C(O)Cn1c(Cc2ccccc2)nc2ccccc21`, the inhibition was -1.98%.

With `COC(=O)[C@H](C(C)C)N(CCc1cn(Cc2ccccc2)nn1)S(=O)(=O)c1ccc(F)cc1Br`, the inhibition was -1.7%.

For the compound `COc1cccc(/C=C2\CC3(OC(C)=O)CCCN2C3)c1` (stereo not drawn), the inhibition is -3.9%. Turning to `CCN(CC)C(=O)CC[C@H]1CC[C@]2(CCCN(Cc3ccc(Cl)cc3)C2)O1`, the inhibition was 3.81%. With `CCC(=O)Nc1ccc2c(c1)C(=O)N(C)[C@@H]1CC[C@@H](CC(=O)NCCc3ccccc3)O[C@H]1CO2`, the inhibition was -2.65%. The value for `C/C(=N\NC(=O)c1cccc(N2CCCC2=O)c1)c1ccc(N)cc1` was -2.92%; that for `Cc1ccc(-n2c(SCC(=O)Nc3cccc4ccccc34)nnc2-c2ccccn2)cc1` was -0.35%.

Regarding `COCCNC(=O)Nc1ccc2nc(-c3ccco3)c(-c3ccco3)nc2c1`, the inhibition was 90.1% (active). On to `Cc1cccc(C(=O)Nc2c(-c3ccc(F)cc3)nc3ncccn23)c1`, for which the inhibition was 1.19%. `Nn1c(SCC(=O)N2c3ccccc3Sc3ccccc32)nnc1-c1n[nH]c2c1CCC2`: the inhibition was -0.96%. `COC(=O)c1cccc(Cn2ccc3ccc(-c4ccc5ccn(C(=O)C6CCCCC6)c5c4)cc32)c1`: the inhibition was 0.91%.

For `COc1ccc(Cn2cc(COC(=O)N(C)Cc3ccccc3)nn2)cc1`, the inhibition was 2.21%. `Cc1sc2ncnc(SCC(=O)Nc3ccc(CN4CCCC4)cc3)c2c1C`: the inhibition was -2.64%.

Turning to `CCOc1ccc(N(CC(=O)Nc2c(C)n(C)n(-c3ccccc3)c2=O)S(=O)(=O)c2ccc(Cl)s2)cc1`, the inhibition was 2.7%. The result for `CC(=O)NC(CC(=O)O)c1ccc(F)cc1` (stereo not drawn) reads -3.02%; that for `CCOC(=O)c1cccc(NC(=O)CN(C)S(=O)(=O)c2ccc(-c3cocn3)s2)c1`, 2.14%; that for `Cc1cc(C(=O)NN=C/C=C/c2ccco2)n[nH]1`, 15.1% (active). Regarding `O=C(C1CCN(S(=O)(=O)c2ccccc2)CC1)N1CCN(C2CCCCC2)CC1`, the inhibition was -2.53%. The value for `COc1cccc(CNC(=O)C2CCCN(c3nc4ccccc4o3)C2)c1OC` (stereo not drawn) was 3.24%; that for `Cc1nc(SCC(=O)c2ccccc2)c([N+](=O)[O-])[nH]1` was -5.1%; that for `C=C(C)C1CC23C(=O)C4(C(=O)c5ccccc5)C[C@@]5(C)CCC(CC2C1(C)C)(C4=O)C35OC` (stereo partly drawn) was -2.25%. On to `O=C(Nc1cccc(Cl)c1)OC1CC2CC1[C@H]1CCCCN1[C@H]2Cc1ccccc1` (stereo partly drawn), for which the inhibition is -1.12%.

With `CCCNC(=O)CSc1nc(Cc2ccccc2)nc2ccccc12`, the inhibition was -2.65%.

Regarding `C=CC1=C(C(=O)O)N2C(=O)[C@@H](NC(=O)/C(=N\OCC(=O)O)c3csc(N)n3)[C@H]2SC1`, the inhibition was 19.9% (active). Regarding `COC(=O)[C@H](C(C)C)N1CCc2nnn(Cc3ccc(C)cc3)c2-c2ccccc2S1(=O)=O`, the inhibition is 0.15%. For the compound `O=C(CCN1C(=O)c2ccccc2C1=O)NCCCn1ccnc1`, the inhibition is 1.21%. Consider `O=C1C(=O)N(Cc2ccc(-c3ccsc3)cc2)c2ccc(OC(F)(F)F)cc21`, for which the inhibition is 0.06%. Turning to `FC(F)(F)c1cccc(NC(=S)OC2CCC23CCC(c2ccccc2)CC3)c1` (stereo not drawn), the inhibition was 2.54%. As for `CCOC(=O)CN1C(=O)C(O)(CC(=O)c2ccccn2)c2ccccc21` (stereo not drawn), the inhibition is 3.17%. For the compound `C=CCN1C(=O)[C@@H](CC(=O)NCC2CCCCC2)[C@]2(C(=O)OC)CCCCC=C12`, the inhibition was 0.59%.

With `Cc1ccc(-c2nnc(SCC(=O)Nc3ccc(Oc4ccccc4)cc3)n2Cc2ccco2)cc1`, the inhibition is -1.74%. With `C=CCn1c2ccccc2c2nnc(SC(CC)C(=O)Nc3nc(C)c(C(=O)OCC)s3)nc21` (stereo not drawn), the inhibition is -2.02%.

On to `C[C@H]([C@@H](O)[C@@H](O)[C@@H](C)C(C)(C)C)[C@H]1CC[C@H]2C3CC[C@H]4C[C@H](OS(=O)(=O)O)[C@@H](OS(=O)(=O)O)C[C@]4(C)[C@H]3CC[C@]12C` (stereo partly drawn), for which the inhibition is 22.1% (active). Regarding `COC(=O)C1CN(CCc2ccccc2)CCS(=O)(=O)N1Cc1ccc(F)cc1` (stereo not drawn), the inhibition is -0.36%. Turning to `CN(C(=O)COC(=O)c1cc(-c2ccco2)nc2ccccc12)C1CCS(=O)(=O)C1` (stereo not drawn), the inhibition is 30.7% (active). For the compound `CCOC(=O)N1CCN(C(=O)C[C@H]2C[C@@]3(C(=O)OC)C(=C[C@H](C(C)(C)C)O[C@@H]3C)N(Cc3ccc(Cl)cc3Cl)C2=O)CC1`, the inhibition is -2.55%.

For the compound `O=C(O)CCC(=O)Nc1ccc(N2CCOCC2)cc1`, the inhibition is 17.1% (active). In the case of `O=C(CN1C(=O)c2ccccc2S1(=O)=O)N1CCc2ccccc21`, the inhibition is -3.85%. Turning to `Cc1ccc(/C=N/NC(=O)c2sccc2OCc2ccc(F)cc2)cc1`, the inhibition is -2.37%.

Turning to `Cc1ccc(C(=O)C2CCN(CC(=O)NCCC(C)C)CC2)cc1`, the inhibition is 0.16%. On to `COc1ccc(S(=O)(=O)N2CCCCC2)cc1C(=O)NC1CCS(=O)(=O)C1` (stereo not drawn), for which the inhibition is 19.8% (active).
